Measurements from PubChem BioAssay (EPA / NIEHS).
Several values for one entry are separate records, joined by “and”; a condition that tells them apart may be missing. Equal values may be shown once. More than one record can exist for a structure, and the calls need not agree. Activity calls are given as the source filed them. How the source made its calls, unless noted: active means hit-call score of the fitted dose curve at least 0.9, where 1 is the maximum; inactive means score below 0.9.

Legend:
[1] = read-out: E-selectin (Homo sapiens) (UniProt P16581); assay: BSK_IMphg_ESelectin: BioMAP Diversity Plus: IMphg Assay for Eselectin Biomarker Activity (AID 2284291); settings: primary human endothelial cells with macrophages
Summary of the method: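 Human venular endothelial cell–macrophage co-culture, E-selectin measured by ELISA 24 h after chemical dosing. Signal fitted in the positive direction against DMSO as negative control and baseline.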

[2] = read-out: Macrophage colony-stimulating factor (MCSF), CSF1 (gene 1435); assay: BSK_IMphg_MCSF: BioMAP Diversity Plus: IMphg Assay for Macrophage colony-stimulating factor (MCSF) Biomarker Activity (AID 2284293); settings: primary human endothelial cells with macrophages
Summary of the method: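 Co-culture of human venular endothelial cells and macrophages, 24 hours of chemical exposure. M-CSF quantified by ELISA, with parallel SRB total-protein staining for cytotoxicity; activity fitted relative to DMSO.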

[3] = read-out: Interleukin-10 (IL10), IL10 (gene 3586); assay: BSK_IMphg_IL10: BioMAP Diversity Plus: IMphg Assay for Interleukin-10 (IL10) Biomarker Activity (AID 2284294); settings: primary human endothelial cells with macrophages
Summary of the method: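 Human venular endothelial cells cocultured with macrophages, dosed 24 h; IL-10 measured by ELISA, activity relative to DMSO. Cytotoxicity assessed in parallel cultures by sulforhodamine B total-protein staining.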

[4] = BSK_IMphg_SRB.Mphg: Macrophage Viability Assessment in the BioMAP Diversity Plus: IMphg Assay (AID 2284295); settings: primary human endothelial cells with macrophages
Summary of the method: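 Venular endothelial cells co-cultured with macrophages, read 24 h after dosing. Total protein measured by 0.1% SRB staining after 10% TCA fixation, absorbance at 560 nm. Fitted in positive direction against DMSO baseline.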

[5] = read-out: Thrombomodulin, THBD (gene 7056); assay: BSK_LPS_Thrombomodulin: BioMAP Diversity Plus: LPS Assay for Thrombomodulin Biomarker Activity (AID 2284296); settings: primary human HUVEC with PBMC
Summary of the method: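 Human umbilical vein endothelial cells co-cultured with PBMC and stimulated with LPS; cell-surface thrombomodulin measured by ELISA 24 hours after compound. Gain or loss versus DMSO; cytotoxicity checked by SRB staining in parallel cultures.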

CD69, CD69 (gene 969) = assay: BSK_LPS_CD69: BioMAP Diversity Plus: LPS Assay for CD69 Biomarker Activity (AID 2284303); settings: primary human HUVEC with PBMC
Summary of the method: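 Human umbilical vein endothelial cells co-cultured with PBMC under LPS stimulation, chemical exposure 24 h; cell-surface CD69 measured by ELISA and fitted in the positive direction versus DMSO.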

IYD (gene 389434) = assay: CCTE_GLTED_hIYD: CCTE's human Iodotyrosine Deiodinase (xIYD) Inhibition Assay, Great Lakes Toxicology and Ecology Division (GLTED) Lab (AID 2284317; active means hit-call score of the fitted dose curve at least 0.9, where 1 is the maximum;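 further: cell-free human IYD enzyme made in baculovirus insect cells; iodide freed from monoiodotyrosine measured by cerium arsenite color change at 420 nm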)
Summary of the method: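 Human IYD expressed in a baculovirus-insect cell system was incubated 3 h with monoiodotyrosine and test chemical. Released iodide, separated on Dowex columns, was quantified by the Sandell-Kolthoff reaction at 420 nm; plates were normalized to MNT and DMSO/NaOH controls.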

Measured: AC50

E-selectin (Homo sapiens), sequence (P16581 whole entry, looked up): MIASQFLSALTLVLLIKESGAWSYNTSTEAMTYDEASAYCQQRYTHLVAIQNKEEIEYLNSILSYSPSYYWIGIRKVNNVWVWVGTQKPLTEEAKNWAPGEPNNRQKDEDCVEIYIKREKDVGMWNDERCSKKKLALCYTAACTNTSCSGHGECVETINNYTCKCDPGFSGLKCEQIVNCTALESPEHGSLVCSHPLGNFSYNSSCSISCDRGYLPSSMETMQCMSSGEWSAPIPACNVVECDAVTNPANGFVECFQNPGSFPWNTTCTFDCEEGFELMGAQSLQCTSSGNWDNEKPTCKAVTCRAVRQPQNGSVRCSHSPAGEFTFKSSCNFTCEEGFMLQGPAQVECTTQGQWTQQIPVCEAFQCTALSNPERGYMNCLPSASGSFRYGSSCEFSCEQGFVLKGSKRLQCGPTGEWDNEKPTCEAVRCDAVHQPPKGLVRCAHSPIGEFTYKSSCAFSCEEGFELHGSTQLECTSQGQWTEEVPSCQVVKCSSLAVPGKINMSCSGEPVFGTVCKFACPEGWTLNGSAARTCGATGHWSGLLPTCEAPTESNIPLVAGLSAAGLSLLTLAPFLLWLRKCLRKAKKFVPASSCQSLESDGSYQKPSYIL

Cc1ccc(S(=O)(=O)OCC(F)(F)C(F)(F)C(F)(F)C(F)(F)C(F)(F)C(F)F)cc1
active: CD69, CD69 (gene 969) 7.94 µM
inactive: [1] | [2] | [3] | [4] | [5] | CD69, CD69 (gene 969)

O=C(O)C(F)(F)C(F)(F)C(F)(F)F
not listed: IYD (gene 389434)
inactive: all other assays above

FC(F)(I)C(F)(F)C(F)(F)C(F)(F)I
active: [3] 30 µM | [4] 47.8 µM and 45.9 µM | [5] 45.8 µM
inactive: [1] | [3] | [4] | [5] | CD69, CD69 (gene 969)

C=C(C)C(=O)OCC(F)(F)C(F)(F)C(F)(F)F
not listed: [2] | IYD (gene 389434)
inactive: all other assays above

C=CC(F)(F)C(F)(F)C(F)(F)C(F)(F)C(F)(F)C(F)(F)C(F)(F)C(F)(F)C=C
not listed: [2] | IYD (gene 389434)
inactive: all other assays above

CCCCCCCCC(F)(F)C(F)(F)C(F)(F)C(F)(F)C(F)(F)C(F)(F)F
not listed: [2] | IYD (gene 389434)
inactive: all other assays above

FC(F)(F)C(F)(F)C(F)(F)C(F)(F)C(F)(F)CCI
not listed: [2] | IYD (gene 389434)
inactive: all other assays above

O=C(O)C(F)(F)C(F)(F)OC(F)(F)F
not listed: [2] | IYD (gene 389434)
inactive: all other assays above

O=C(O)C(F)(F)C(F)(F)C(F)(F)C(F)(F)C(F)(F)C(F)(F)C(F)(F)C(F)(F)Cl
inactive: [1] | [4]
active: [3] 45.8 µM and 45.3 µM | [4] 44.4 µM | [5] 30 µM and 27.2 µM | CD69, CD69 (gene 969) 35.5 µM and 40.7 µM | IYD (gene 389434) 74.4 µM

C=C(C)C(=O)OCCC(F)(F)C(F)(F)C(F)(F)C(F)(F)C(F)(C(F)(F)F)C(F)(F)F
not listed: [2] | IYD (gene 389434)
inactive: all other assays above

O=C(O)C(F)(OC(F)(F)C(F)(OC(F)(F)C(F)(OC(F)(F)C(F)(F)C(F)(F)F)C(F)(F)F)C(F)(F)F)C(F)(F)F (stereo not given)
not listed: [2] | IYD (gene 389434)
inactive: all other assays above

CCN(Cc1cccc(S(=O)(=O)O)c1)c1ccc(C(=C2C=CC(=[N+](CC)Cc3cccc(S(=O)(=O)O)c3)C=C2)c2ccc(O)cc2S(=O)(=O)[O-])cc1
active: IYD (gene 389434) 66.1 µM

O=C(O)C(F)(F)C(F)(F)C(F)(F)C(F)(F)C(F)(F)C(F)(F)C(F)(F)C(F)(F)C(F)(F)C(F)(F)C(F)(F)C(F)(F)C(F)(F)F
not listed: [2] | IYD (gene 389434)
inactive: all other assays above

CCO[Si](CCC(F)(F)C(F)(F)C(F)(F)C(F)(F)C(F)(F)C(F)(F)F)(OCC)OCC
not listed: [2] | IYD (gene 389434)
inactive: all other assays above

N=C(N)C(F)(F)C(F)(F)C(F)(F)C(F)(F)C(F)(F)C(F)(F)C(F)(F)F
inactive: [1] | [3] | [4] | [5]
active: [5] 48.7 µM | CD69, CD69 (gene 969) 45 µM and 14.9 µM

C=CC(=O)OCC(F)(F)C(F)(F)C(F)(F)C(F)(F)C(F)(F)C(F)(F)C(F)(F)F
not listed: [2] | IYD (gene 389434)
inactive: all other assays above
